The whole screen tested about 360,000 compounds, of which about 3,900 (1.1%) were called active. The sample holds actives, similar compounds and a random draw of the others, so the mix is not that of the screen. A number with no mark means an inactive call.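 The calls were made as follows: active = mean replicate inhibition score of at least 50 and every replicate individually at or above 50; inconclusive = only one of the two criteria met; inactive = mean below 50 and not all replicates reaching 50.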
assay: inhibitors of HIV-1 Env-driven cell-cell fusion, primary screen, HeLa-JRFL effector, CEM21 target cells, luciferase (AID 651610); details: stronger effect = higher value; at 16.7 µM unless noted;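 also: 0% = plate neutral controls and 100% = maraviroc near 300 nM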

Compound | inhibition
CC1CN(Cc2nc3c(c(=O)n(C)c(=O)n3C)n2Cc2cccc(Cl)c2)CC(C)O1 (centres undefined) | 7.96% [at 12.3 µM]
CCOC1=C2[C@@H](CN(S(=O)(=O)c3ccc(C)cc3)[C@H]2c2ccccc2F)[C@H]2C(=O)N(Cc3ccccc3)C(=O)[C@H]2C1 | 12.3% [at 12.3 µM]
O=C(C[C@H]1C[C@@H]2c3cc(NS(=O)(=O)c4ccc(F)cc4)ccc3O[C@@H]2[C@@H](CO)O1)NCc1cccc(F)c1 | 10.7%
O=C(C[C@H]1C[C@H]2c3cc(NC(=O)c4ccc5c(c4)OCO5)ccc3O[C@H]2[C@@H](CO)O1)NCc1cccc(F)c1 | -9.68%
CCn1c(SCC(=O)NC2CCCC2)nnc1-c1ccoc1C | -2.28% [at 12.3 µM]
C[C@@H]1CN([C@H](C)CO)C(=O)c2cc(NC(=O)Nc3ccc4c(c3)OCO4)ccc2O[C@H]1CN(C)C(=O)Nc1ccccc1 | 7.58%
Cc1ccccc1N1CCN(C(=O)c2cccnc2)CC1 | 6.64% [at 12.3 µM]
COc1ccc2c3c([nH]c2c1)[C@@H](CO)N(C(C)=O)CC31CN(C(=O)Nc2ccc(F)cc2)C1 | 31%
Cc1ccccc1-c1cnc2c(c1)C(=O)N([C@H](C)CO)C[C@H](C)[C@@H](CN(C)C(=O)c1ccccc1)O2 | -8.15%
C[C@@H]1CN([C@@H](C)CO)C(=O)c2cc(NC(=O)Cc3ccccc3)ccc2O[C@@H]1CN(C)S(=O)(=O)c1ccccc1 | -22.1%
COc1ccc(CNC(=O)c2ccc(-c3cccnc3)c3ccoc23)cc1OC | 55.1% [at 12.3 µM] (active)
O=C(C[C@@H]1CC[C@H]2NC[C@H](O)COC[C@@H]2O1)NCCN1CCCCC1 | -8.63%
COc1ccc(-c2nn(C)c(=O)c3ccccc23)cc1CNC(=O)C1CCCCC1 | 23.3% [at 12.3 µM]
CC(C)(C)N1C(=O)[C@H]2[C@@H](c3ccc(Br)cc3)N3C(=O)N(c4cccc(Cl)c4)C(=O)[C@@]3(C)[C@H]2C1=O | 72.7% [at 12.3 µM] (active)
N#C[C@H]1[C@@H](c2ccc(C3=CCCCC3)cc2)[C@@H](CO)N1C(=O)NC1CCCCC1 | 0.133%
C[C@@H]1CN([C@@H](C)CO)C(=O)c2cccc(NC(=O)C3CCOCC3)c2O[C@H]1CN(C)C(=O)NC1CCCCC1 | 10.1%
COc1ccc(NC(=O)Nc2ccc3c(c2)C(=O)N([C@@H](C)CO)C[C@@H](C)[C@H](CN(C)C(=O)NC(C)C)OCCCC[C@H](C)O3)cc1 | 11.6%
COc1cccc(Nc2nc(N)c([N+](=O)[O-])c(NCc3ccco3)n2)c1 | 56.2% [at 12.3 µM] (active)
Cc1nc(Nc2ccc(S(=O)(=O)N3CCCC3)cc2)c2nnn(Cc3ccccc3)c2n1 | 11.3% [at 12.3 µM]
COc1ccc(-n2c(C)cc(C(=O)CSc3nnc(-c4cccs4)o3)c2C)cc1 | 89.2% [at 12.3 µM] (active)
CCCCn1c(SCC(=O)N2CCOCC2)nc2c1c(=O)n(C)c(=O)n2C | -4.99% [at 12.3 µM]
COC(=O)C1(C(=O)OC)C[C@H](c2ccccc2)N(Cc2ccccc2OC)[C@@H]1c1ccccc1 | 84.1% [at 12.3 µM] (active)

Compound | inhibition
C[C@H](NC(=O)c1nc[nH]c1C(=O)NCC(=O)OC(C)(C)C)C(=O)OCc1ccccc1 | -4.51% [at 12.3 µM]
O=C(NCc1ccccn1)[C@@H]1[C@@H](CO)[C@@H]2Cn3c(ccc(/C=C/c4ccccc4)c3=O)[C@H]1N2CC1CC1 | -8.79%
COc1ccccc1-c1cn(CC[C@H]2CC[C@H](NC(=O)Cc3ccccn3)[C@H](CO)O2)nn1 | 1.37%
CN1CCN(S(=O)(=O)c2cccc(C(=O)N3CCc4ccccc43)c2)CC1 | -15.7% [at 12.3 µM]
C[C@@H]1CN([C@@H](C)CO)C(=O)Cc2cc(NC(=O)Nc3ccc4c(c3)OCO4)ccc2O[C@@H]1CN(C)C(=O)Nc1ccc2c(c1)OCO2 | -15.9%
CCCCn1nnnc1C(c1ccccc1)N1CCN(c2ccccc2OC)CC1 (centres undefined) | 6.77% [at 12.3 µM]
CCCN1C[C@@H](C)[C@@H](OC)CN(C)C(=O)c2ccc(NC(=O)Nc3cccc(F)c3)cc2OC[C@@H]1C | -6.04%
Cc1ccc(NC(=O)NNC(=O)c2sccc2-n2cccc2)cc1 | -3.39% [at 12.3 µM]
Cc1nn(Cc2ccc(Cl)c(Cl)c2)c(C)c1NC(=O)c1cc(C2CC2)on1 | -1.78% [at 12.3 µM]
COc1ccc(NC(=O)c2oc3ccc(S(=O)(=O)N4CCOCC4)cc3c2C)cc1 | 6.27% [at 12.3 µM]
CCS(=O)(=O)Nc1ccc2c(c1)C(=O)N(C)[C@H]1CC[C@H](CC(=O)NCc3ccccc3F)O[C@H]1CO2 | -0.764%
C[C@@H]1CCCCO[C@H](CN(C)Cc2ccc3c(c2)OCO3)[C@@H](C)CN([C@H](C)CO)C(=O)c2cc(N(C)C)ccc2O1 | -11.2%
C[C@@H]1CCCCO[C@@H](CN(C)C(=O)Nc2cccc3ccccc23)[C@H](C)CN([C@H](C)CO)C(=O)c2cc(NS(C)(=O)=O)ccc2O1 | -3.83%
CCC(=O)Nc1ccc2c(c1)OC[C@H](C)N(Cc1ccccc1F)C[C@H](C)[C@@H](OC)CN(C)C2=O | 27.1%
O=C1[C@H]2[C@@H](c3ccc(F)cc3)N3C(=O)N(c4ccc(C(F)(F)F)cc4)C(=O)[C@@]3(Cc3ccccc3)[C@H]2C(=O)N1C1CCCCC1 | 79% [at 12.3 µM] (active)
C[C@@H]1CCCCO[C@H](CN(C)S(=O)(=O)c2cccs2)[C@H](C)CN([C@H](C)CO)C(=O)c2cc(NC(=O)c3ccccc3)ccc2O1 | 21.5%
O=S1(=O)c2c(cccc2N2CCCCC2)O[C@H](COCc2ccccc2)CN1C1CC1 | 102% [at 12.3 µM] (active)
C[C@H](CO)N1C[C@H](C)[C@H](CN(C)Cc2ccc(C(=O)O)cc2)Oc2ccc(NS(=O)(=O)c3cn(C)cn3)cc2CC1=O | -3.12%
C[C@H](NC(=O)C[C@@H]1CC[C@H](NC(=O)CN2CCOCC2)[C@H](CO)O1)c1ccccc1 | -13.9%
C=CC[n+]1c(-c2ccc(C)cc2)csc1NNC(=O)Nc1ccccc1 | 77.7% [at 12.3 µM] (active)
CC[C@]1(C(=O)OC)[C@H]2C(=O)N(C)C(=O)[C@H]2[C@H]2CN(C)C(=NCc3ccccc3)N21 | -17.3% [at 12.3 µM]
Cc1ccc(S(=O)(=O)N2C[C@@H]3CCCC[C@@H]3[C@@H](C)[C@H]2c2cn(Cc3ccccc3)c3ccc(F)cc23)cc1 | 77% [at 12.3 µM] (active)

Compound | inhibition
CCCNC(=O)Nc1ccc2c(c1)C(=O)N(C)C[C@H](OC)[C@@H](C)CN(C)[C@@H](C)CO2 | 18.7%
CCOc1c(CNCc2ccc(C(=O)O)cc2)cccc1OC | 1.89% [at 12.3 µM]
CCCCNC(=O)N(O)C1N(/N=C/c2ccccc2O)C(=S)SC1(C)C (centres undefined) | 89.7% [at 12.3 µM] (active)
CC[C@]1(C(=O)OC)[C@H]2C(=O)N(Cc3ccccc3)C(=O)[C@H]2[C@H]2CN=C(SCc3ccc(C#N)cc3)N21 | 87.6% [at 12.3 µM] (active)
C[C@@H]1CCCCO[C@@H](CN(C)Cc2ccncc2)[C@@H](C)CN([C@@H](C)CO)C(=O)c2cc(NC(=O)Nc3ccc(F)cc3)ccc2O1 | -4.96%
Cc1ccc(NC(=O)c2nc[nH]c2C(=O)N[C@@H](CCCCNC(=O)OC(C)(C)C)C(=O)OC(C)(C)C)cc1 | 32.1% [at 12.3 µM]
O=C(C[C@H]1C[C@@H]2c3cc(NS(=O)(=O)c4ccc(F)cc4)ccc3O[C@@H]2[C@H](CO)O1)NCc1cccc(F)c1 | 54.4%
COc1ccc(CC(N)c2csc(NC(=O)Cc3ccccc3)n2)cc1 (centres undefined) | -13.2% [at 12.3 µM]
CN(C)CC(=O)Nc1ccc2c(c1)[C@H]1C[C@H](CC(=O)NCc3ccccc3)O[C@@H](CO)[C@H]1O2 | -29.2%
C/C=C/c1ccc2c(c1)O[C@H](CN(C)C(=O)C1CCCCC1)[C@@H](C)CN([C@@H](C)CO)S2(=O)=O | 8.29%
CCOC(=O)c1c(NC(=O)CSc2cn(CC)c3ccccc23)sc2c1CCC2 | 40.8% [at 12.3 µM]
C[C@H](CO)N1C[C@H](C)[C@H](CN(C)C(=O)Nc2ccc(C(F)(F)F)cc2)Oc2ccc(NS(=O)(=O)c3cn(C)cn3)cc2CC1=O | 10.7%
CCCCCCSc1ccc([C@@H]2[C@H]3C(=O)N(CC)C(=O)[C@H]3[C@]3(C(=O)OC)CCCCN23)cc1 | 8.61% [at 12.3 µM]
O=C1C=C(c2cc(C(F)(F)F)cc(C(F)(F)F)c2)C[C@@H](c2ccc3c(c2)OCO3)C1 | 14.8% [at 12.3 µM]
COc1ccc(N(CC(=O)Nc2cccc3ccccc23)S(C)(=O)=O)c(OC)c1 | 4.71% [at 12.3 µM]
CCCCn1c(SCc2ncc(-c3ccccc3)o2)nc2cc(S(N)(=O)=O)ccc21 | 32.4% [at 12.3 µM] (active)
COc1ccc(NC(=O)Nc2ccc3c(c2)C(=O)N([C@H](C)CO)C[C@H](C)[C@@H](CN(C)Cc2ccc(C(=O)O)cc2)OCCCC[C@H](C)O3)cc1 | -1.91%
C[C@@H]1CCCCO[C@H](CN(C)C(=O)Nc2ccccc2)[C@H](C)CN([C@@H](C)CO)C(=O)c2cc(N(C)C)ccc2O1 | -23.9%
O=C(Cc1ncc(C(F)(F)F)cc1Cl)Nc1cccc(Br)c1 | -3.53% [at 12.3 µM]
C[C@@H]1CN([C@H](C)CO)C(=O)c2cc(C3=CCCC3)cnc2O[C@@H]1CN(C)C(=O)Nc1ccc(F)cc1 | 4.49%

— PubChem BioAssay AID651610 (Broad Institute, 2012)
